Bioassay records from PubChem.
BAZ2B block: qHTS Assay for Inhibitors of BAZ2B; AlphaScreen BAZ2B-H3K14Ac peptide displacement; AID 504333, 2011; Potency, µM (titrated, usually from 114 µM), actives largely listed as inhibitors; Bromodomain adjacent to zinc finger domain protein 2B (Homo sapiens), Q9UIF8; 360,000 compounds, 4.4% hits; also: nearly all actives have a fitted effect of over 60% in size
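Complex of BAZ2B and biotin-H3K14Ac (50 nM apiece) forms over 30 min at RT, then faces library compounds up to 110 uM for another 30 min; AlphaScreen beads added, 20 min dark incubation, luminescence read.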
JMJD2A Tudor inh: qHTS Assay for Inhibitors of JMJD2A-Tudor Domain; AlphaScreen JMJD2A-Tudor / H3K4me3 peptide binding; Potency, µM (top dose mostly 114 µM), actives largely listed as inhibitors; 390,000 compounds, 4.4% hits; AID 504339, 2011; also: nearly all actives have a fitted effect of over 50% in size
PLK1 PBD inh: qHTS for Inhibitors of PLK1-PDB (polo-like kinase 1 - polo-box domain): Primary Screen | AID 720504, 2013 | Plk1 PBD binding of FITC phosphopeptide, fluorescence polarization | Potency, µM, most hits filed as inhibitors | Serine/threonine-protein kinase PLK1 (Homo sapiens), P53350 | 360,000 compounds, 2.8% hits; also: series mostly up to about 57 µM; nearly all actives have a fitted effect of over 65% in size
VDR inh: Inhibitors of the vitamin D receptor (VDR): qHTS; Vitamin D3 receptor (Homo sapiens), P11473; VDR-SRC2-3 peptide fluorescence polarization, 2 h; Potency, µM, usual class: inhibitors; 400,000 compounds, 0.93% hits; AID 504847, 2011
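VDR–SRC2-3 interaction, FP format. Cmpds 23 nl via pintool, brief spin, 2 h ambient incubation.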
HP1b binding inh: HTS for Inhibitors of HP1-beta Chromodomain Interactions with Methylated Histone Tails; 390,000 compounds, 0.56% hits; AlphaScreen HP1-beta / biotin-H3K9me3 peptide binding; Chromobox protein homolog 1 (Homo sapiens), P83916; Potency, µM (series often up to 114 µM), hits mostly inhibitors; AID 540317, 2011; also: nearly all actives have a fitted effect of over 70% in size
Target sequence (P83916 whole entry, looked up): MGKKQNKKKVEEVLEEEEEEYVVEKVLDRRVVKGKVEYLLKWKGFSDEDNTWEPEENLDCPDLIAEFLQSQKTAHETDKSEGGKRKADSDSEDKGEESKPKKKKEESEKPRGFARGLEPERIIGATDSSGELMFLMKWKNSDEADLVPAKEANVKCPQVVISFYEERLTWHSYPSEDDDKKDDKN
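HP1-beta protein (50 nM final) preincubated 30 min at room temperature with biotinylated H3(1-18)K9me3 peptide (50 nM) in PBS pH 7.4, 0.01% Tween-20, then compound added for 30 min. AlphaScreen streptavidin donor/nickel chelate acceptor beads (10 ug/mL final), 30 min dark, luminescence read.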
G9a inh: qHTS Assay for Inhibitors of Histone Lysine Methyltransferase G9a; Histone-lysine N-methyltransferase EHMT2 (Homo sapiens), Q96KQ7; G9a H3K9 monomethylation, AlphaScreen, 2 h; Potency, µM (top dose mostly 102 µM), most hits filed as inhibitors; 350,000 compounds, 8.8% hits; also: nearly all actives have a fitted effect of over 75% in size
Target sequence (Q96KQ7 913-1193 limits assumed): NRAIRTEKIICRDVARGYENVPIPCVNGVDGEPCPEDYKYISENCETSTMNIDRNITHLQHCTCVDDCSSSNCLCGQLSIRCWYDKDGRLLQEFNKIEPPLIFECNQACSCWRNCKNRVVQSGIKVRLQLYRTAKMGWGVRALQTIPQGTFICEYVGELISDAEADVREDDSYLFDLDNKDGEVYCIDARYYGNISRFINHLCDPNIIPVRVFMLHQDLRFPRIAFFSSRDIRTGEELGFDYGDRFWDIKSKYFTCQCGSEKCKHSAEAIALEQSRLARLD
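Methyltransferase reactions run at room temperature for 2 h (20 nM enzyme, 500 nM biotin-H3K9 peptide, 20 uM SAM) after a 15 min compound preincubation; product detected by AlphaScreen beads and anti-H3K9me1 antibody.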
Numbers stand for hits; 0 = inactive; ? = inconclusive; - = no result given; [ ] = dose if it differs, or a comment. This is a sample that favours compounds with a hit; in the whole collection about 11% have one here. Calls follow the shape of the dose curve; as a rule, active = well fitted curve in the direction sought with a large enough effect; inconclusive = small, poorly fitted or top-dose-only effect, or another doubt; inactive = no such curve, though single readings can be large; an effect the other way counts as inactive or inconclusive.

SMILES | BAZ2B block | JMJD2A Tudor inh | PLK1 PBD inh | VDR inh | HP1b binding inh | G9a inh
CC(=O)c1ccc(NC(=O)CSc2nnc(C3CC3)n2C2CC2)cc1 | - | 0 | 0 | 0 | 0 | -
Cc1cc(OC(=O)c2c(C)cc(OC(=O)c3c(C)cc(O)cc3O)cc2O)cc(O)c1C(=O)O | - | 0 | 29.9µM | ? | 0 | -
COC(=O)c1c(NC(=O)C2COc3ccccc3O2)sc2c1CCN(C(=O)OC)C2 (stereo not drawn) | - | - | 0 | - | - | -
Cc1ccc(NS(=O)(=O)c2c(C)nc3sc(C)c(C)n3c2=O)cc1F | 0 | 0 | - | 0 | 0 | 0
Clc1ccc(-c2cnc3cccnn23)cc1 | - | - | 0 | - | - | -
CC12CCC(C(=O)N(CSC(=S)N/N=C\c3ccccc3)C1=O)C2(C)C (stereo not drawn) | 0 | 0[11.4 µM] | 3.36µM | 0 | 0 | 0
Cc1ccc2ncc(C(=O)NCCc3ccc(S(N)(=O)=O)cc3)c(=O)n2c1 | 0 | 0 | - | 0 | 0 | 0
COc1ccc(Nc2nc(NN)nc(C)c2[N+](=O)[O-])cc1 | ? | ? | 0 | 0 | 0 | ?
COc1ccc(NC(=O)CN(C)C(=O)c2ccc3[nH]c4c(c3c2)CC(C)CC4)cc1 (stereo not drawn) | ? | ? | 0 | 0 | ? | 45µM
CC(=O)CC[N+](C)(C)C | - | 0 | 0 | 0 | 79µM | -
C/C(=N\NC(=O)c1sccc1C)c1cccnc1 | 0 | 0 | 0 | 0 | 0 | 0
O=C(COC(=O)c1ccccc1[N+](=O)[O-])Nc1cc(S(=O)(=O)N2CCOCC2)ccc1N1CCCC1 | 0 | 0 | 0 | 0 | 0 | 0
CC(NC(=O)c1ccc(Cn2cc([N+](=O)[O-])cn2)cc1)c1ccccc1 (stereo not drawn) | 0 | 50µM | 27µM | ? | 0 | 0
CSc1ccc(C(=S)N2CCN(CCO)CC2)cc1 | 0 | 0 | 26.7µM | 0 | 0 | 10µM
COc1ccc(/C=C2\SC(=S)N(CCCC(=O)N3CCN(C)CC3)C2=O)cc1OC | - | 0 | 0 | 0 | 0 | -
O=C(O)c1ccccc1C=NNc1ccccn1 | - | 28µM | 0 | 0 | 0 | -
CCOc1ccccc1NC(=S)N(CCC(C)C)C1CCN(C(C)=O)CC1 | 0 | 0 | 0 | 0 | 0 | 0
CC1=C(SCc2ccccc2)C(=O)c2ccccc2C1=O | - | 14µM | 4.7µM | 14µM | ? | -
COc1ccc(NC(=O)c2ccco2)cc1NC(=O)c1cc2ccccc2o1 | 0 | 0 | 0 | 0 | 0 | 0
CCCn1c(SCC(=O)Nc2ccccc2CC)nnc1C(C)C | 0 | ? | 3µM | 0 | 0 | 0
Cc1ccc(N(CCC(=O)N2CCOCC2)S(=O)(=O)c2ccccc2)cc1 | 0 | 0 | 0 | 0 | 0 | 0.71µM
CCCCNC(=O)c1nc(C2CCN(S(=O)(=O)c3c(F)cccc3F)CC2)oc1-c1ccccc1 | - | - | 0 | - | - | -
COC(=O)/C=C1\OC(c2ccccc2)c2ccccc21 (stereo not drawn) | - | - | 0 | - | - | -
